Experimental findings from the supplement of paper PMC11001985 are described below.

Unmarked numbers belong to inactive results.

Chain of UniProt P00533 (P00533 whole entry): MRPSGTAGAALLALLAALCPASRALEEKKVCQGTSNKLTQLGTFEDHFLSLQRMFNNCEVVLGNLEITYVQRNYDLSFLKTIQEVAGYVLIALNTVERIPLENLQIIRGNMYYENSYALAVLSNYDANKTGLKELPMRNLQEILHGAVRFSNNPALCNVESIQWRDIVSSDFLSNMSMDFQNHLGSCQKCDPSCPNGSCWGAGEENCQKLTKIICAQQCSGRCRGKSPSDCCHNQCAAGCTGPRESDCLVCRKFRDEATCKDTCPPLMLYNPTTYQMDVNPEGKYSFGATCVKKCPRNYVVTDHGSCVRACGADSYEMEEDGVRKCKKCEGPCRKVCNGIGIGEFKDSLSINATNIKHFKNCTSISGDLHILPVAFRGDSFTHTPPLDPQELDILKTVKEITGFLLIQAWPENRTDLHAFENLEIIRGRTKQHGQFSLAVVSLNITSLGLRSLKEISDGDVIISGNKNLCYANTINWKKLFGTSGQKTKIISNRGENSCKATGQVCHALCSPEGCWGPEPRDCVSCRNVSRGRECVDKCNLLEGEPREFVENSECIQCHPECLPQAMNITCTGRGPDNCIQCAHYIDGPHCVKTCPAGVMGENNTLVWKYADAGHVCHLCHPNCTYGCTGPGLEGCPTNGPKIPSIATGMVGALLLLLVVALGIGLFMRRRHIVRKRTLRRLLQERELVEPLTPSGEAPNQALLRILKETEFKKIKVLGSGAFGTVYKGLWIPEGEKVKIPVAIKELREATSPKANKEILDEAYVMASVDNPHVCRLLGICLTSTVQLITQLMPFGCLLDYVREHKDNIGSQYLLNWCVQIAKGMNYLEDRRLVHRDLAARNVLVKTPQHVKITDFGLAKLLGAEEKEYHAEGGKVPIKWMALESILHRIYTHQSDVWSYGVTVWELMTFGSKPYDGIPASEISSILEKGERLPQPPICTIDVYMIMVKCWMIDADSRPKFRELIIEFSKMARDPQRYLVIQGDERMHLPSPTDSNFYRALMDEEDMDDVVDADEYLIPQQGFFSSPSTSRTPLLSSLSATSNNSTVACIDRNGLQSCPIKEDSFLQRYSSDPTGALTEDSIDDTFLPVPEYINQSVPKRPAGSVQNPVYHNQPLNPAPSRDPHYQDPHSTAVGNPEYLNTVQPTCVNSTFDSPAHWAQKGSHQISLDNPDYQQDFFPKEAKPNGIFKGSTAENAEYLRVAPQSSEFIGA
Chain of UniProt P26038 (P26038 whole entry): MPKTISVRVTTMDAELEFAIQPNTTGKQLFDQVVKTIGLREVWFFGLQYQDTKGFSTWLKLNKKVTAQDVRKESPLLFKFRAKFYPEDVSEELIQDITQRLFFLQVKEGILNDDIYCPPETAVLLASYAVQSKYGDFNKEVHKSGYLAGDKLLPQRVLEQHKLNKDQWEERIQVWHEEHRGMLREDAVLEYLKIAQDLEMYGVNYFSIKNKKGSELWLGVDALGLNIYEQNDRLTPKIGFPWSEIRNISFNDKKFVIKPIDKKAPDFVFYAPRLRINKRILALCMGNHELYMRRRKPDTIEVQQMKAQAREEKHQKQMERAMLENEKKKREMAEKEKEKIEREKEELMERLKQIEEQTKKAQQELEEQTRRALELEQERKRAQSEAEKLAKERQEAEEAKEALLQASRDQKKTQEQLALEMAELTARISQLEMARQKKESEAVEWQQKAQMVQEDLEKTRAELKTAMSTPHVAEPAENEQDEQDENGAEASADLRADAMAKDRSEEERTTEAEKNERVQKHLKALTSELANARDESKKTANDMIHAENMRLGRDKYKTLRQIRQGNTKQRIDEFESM
Chain of UniProt O95084 (O95084 whole entry): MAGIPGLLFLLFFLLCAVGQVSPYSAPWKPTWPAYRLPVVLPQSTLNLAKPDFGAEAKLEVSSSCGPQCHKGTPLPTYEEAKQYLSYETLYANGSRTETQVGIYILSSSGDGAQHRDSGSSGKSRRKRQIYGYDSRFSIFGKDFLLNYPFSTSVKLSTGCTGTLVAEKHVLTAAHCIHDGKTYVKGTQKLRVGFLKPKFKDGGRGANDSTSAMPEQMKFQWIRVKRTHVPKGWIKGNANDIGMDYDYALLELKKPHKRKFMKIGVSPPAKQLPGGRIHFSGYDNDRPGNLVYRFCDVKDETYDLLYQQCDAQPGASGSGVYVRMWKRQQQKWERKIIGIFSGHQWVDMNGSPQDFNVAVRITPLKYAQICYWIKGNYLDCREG
Chain of UniProt P07355 (P07355 whole entry): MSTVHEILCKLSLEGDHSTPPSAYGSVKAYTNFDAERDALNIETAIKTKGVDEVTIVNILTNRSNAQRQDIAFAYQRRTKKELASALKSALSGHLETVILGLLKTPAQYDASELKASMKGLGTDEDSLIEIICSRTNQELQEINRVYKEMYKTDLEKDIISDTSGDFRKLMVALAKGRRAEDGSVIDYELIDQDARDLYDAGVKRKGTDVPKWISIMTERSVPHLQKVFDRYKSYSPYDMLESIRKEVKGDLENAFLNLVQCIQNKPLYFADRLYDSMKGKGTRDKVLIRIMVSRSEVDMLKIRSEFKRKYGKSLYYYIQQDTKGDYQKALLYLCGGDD
Chain of UniProt O00560 (O00560 whole entry): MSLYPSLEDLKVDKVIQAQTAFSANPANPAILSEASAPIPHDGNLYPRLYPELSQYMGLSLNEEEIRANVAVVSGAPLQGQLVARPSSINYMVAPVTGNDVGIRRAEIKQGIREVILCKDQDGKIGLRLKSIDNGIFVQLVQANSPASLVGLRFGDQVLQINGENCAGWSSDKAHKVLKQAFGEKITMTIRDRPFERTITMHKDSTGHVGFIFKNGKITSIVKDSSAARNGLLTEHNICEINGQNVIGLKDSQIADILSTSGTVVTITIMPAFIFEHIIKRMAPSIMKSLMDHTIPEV
Chain of UniProt Q99439 (Q99439 whole entry): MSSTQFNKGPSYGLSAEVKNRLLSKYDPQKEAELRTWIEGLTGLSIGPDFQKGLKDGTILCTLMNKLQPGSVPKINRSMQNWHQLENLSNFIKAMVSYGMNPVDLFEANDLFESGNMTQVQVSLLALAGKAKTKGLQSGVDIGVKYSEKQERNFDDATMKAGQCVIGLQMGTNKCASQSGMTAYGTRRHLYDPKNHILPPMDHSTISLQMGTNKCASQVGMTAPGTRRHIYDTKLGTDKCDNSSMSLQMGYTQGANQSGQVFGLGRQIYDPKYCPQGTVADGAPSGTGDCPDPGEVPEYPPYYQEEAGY
Chain of UniProt O75083 (O75083 whole entry): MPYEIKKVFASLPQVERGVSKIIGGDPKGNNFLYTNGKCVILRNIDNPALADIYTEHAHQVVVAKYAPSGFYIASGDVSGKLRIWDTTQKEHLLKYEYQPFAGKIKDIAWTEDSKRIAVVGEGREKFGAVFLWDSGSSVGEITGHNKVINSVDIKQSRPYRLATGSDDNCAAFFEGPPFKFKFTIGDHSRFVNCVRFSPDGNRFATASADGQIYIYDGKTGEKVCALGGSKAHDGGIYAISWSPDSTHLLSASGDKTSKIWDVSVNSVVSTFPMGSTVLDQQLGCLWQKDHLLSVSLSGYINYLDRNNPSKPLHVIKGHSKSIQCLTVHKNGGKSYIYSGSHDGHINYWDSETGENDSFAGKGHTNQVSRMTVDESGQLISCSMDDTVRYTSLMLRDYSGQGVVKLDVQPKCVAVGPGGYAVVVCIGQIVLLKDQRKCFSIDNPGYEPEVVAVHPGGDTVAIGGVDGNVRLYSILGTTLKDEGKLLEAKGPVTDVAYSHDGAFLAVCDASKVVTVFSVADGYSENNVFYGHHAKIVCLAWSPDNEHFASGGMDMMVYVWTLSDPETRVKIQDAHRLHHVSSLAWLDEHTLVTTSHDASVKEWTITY
Chain of UniProt Q5T9A4 (Q5T9A4 whole entry): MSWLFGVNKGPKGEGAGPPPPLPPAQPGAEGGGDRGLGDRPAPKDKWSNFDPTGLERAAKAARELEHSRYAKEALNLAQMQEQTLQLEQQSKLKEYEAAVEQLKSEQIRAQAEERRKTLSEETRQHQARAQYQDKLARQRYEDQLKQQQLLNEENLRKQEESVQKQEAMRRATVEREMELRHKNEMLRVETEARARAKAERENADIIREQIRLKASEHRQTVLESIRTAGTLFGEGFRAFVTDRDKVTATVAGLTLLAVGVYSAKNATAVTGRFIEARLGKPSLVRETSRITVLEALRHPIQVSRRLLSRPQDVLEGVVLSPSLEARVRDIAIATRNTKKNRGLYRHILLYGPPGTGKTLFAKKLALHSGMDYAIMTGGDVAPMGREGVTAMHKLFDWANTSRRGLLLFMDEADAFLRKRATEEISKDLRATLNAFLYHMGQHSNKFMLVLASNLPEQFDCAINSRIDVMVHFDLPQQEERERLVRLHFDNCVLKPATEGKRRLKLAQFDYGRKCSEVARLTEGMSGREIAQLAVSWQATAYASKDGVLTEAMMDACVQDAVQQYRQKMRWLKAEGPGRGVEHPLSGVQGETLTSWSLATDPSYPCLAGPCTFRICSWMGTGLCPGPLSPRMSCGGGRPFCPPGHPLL
Chain of UniProt P43121 (P43121 whole entry): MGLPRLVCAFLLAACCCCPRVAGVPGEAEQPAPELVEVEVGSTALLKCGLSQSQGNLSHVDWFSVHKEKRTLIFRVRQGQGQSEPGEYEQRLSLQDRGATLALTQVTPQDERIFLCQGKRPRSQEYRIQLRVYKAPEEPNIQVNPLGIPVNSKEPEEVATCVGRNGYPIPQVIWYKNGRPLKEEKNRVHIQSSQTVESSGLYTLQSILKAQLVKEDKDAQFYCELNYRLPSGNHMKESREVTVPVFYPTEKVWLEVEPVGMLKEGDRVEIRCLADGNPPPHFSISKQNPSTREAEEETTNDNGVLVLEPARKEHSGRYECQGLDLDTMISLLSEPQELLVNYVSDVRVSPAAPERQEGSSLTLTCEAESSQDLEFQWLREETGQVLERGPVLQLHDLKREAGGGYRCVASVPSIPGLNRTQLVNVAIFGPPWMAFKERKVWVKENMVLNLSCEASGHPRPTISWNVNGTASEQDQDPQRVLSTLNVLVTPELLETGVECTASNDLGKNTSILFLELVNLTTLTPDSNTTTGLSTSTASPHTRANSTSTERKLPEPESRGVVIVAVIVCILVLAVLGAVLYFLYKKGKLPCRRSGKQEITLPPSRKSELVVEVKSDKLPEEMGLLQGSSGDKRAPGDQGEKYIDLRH

Compound in this assay: C#CCNC(=O)CCSSCCC(=O)NCCc1ccc(C=O)c(C=O)c1
The assay is described as follows: lysine labeling ratio R10:1 (500 µM / 50 µM probe), SILAC-ABPP in living cells; higher = lower intrinsic lysine reactivity toward the probe, active = 2 or less. The note with it: HeLa; probe concentrations 500 vs 50 µM. On the procedure: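 Living HeLa cells (SILAC light/heavy) in PBS at room temperature were labeled with 50 µM versus 500 µM of the lysine-reactive, reductant-cleavable probe OPA-S-S-alkyne (SILAC labeling time not stated). Probe-modified peptides were CuAAC-biotinylated, captured on neutravidin and eluted with DTT/IAA, then quantified by LC-MS/MS. R = median peptide ratio per lysine (500/50 µM), combined over 3 forward and 3 reverse SILAC replicates. Ratios are capped at 20; R < 2 = hyper-reactive.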
“XRCC6 (lysine site: K114) (UniProt P12956)”: the “lysine labeling ratio R10:1” value is 2.12.

As to “TKT (lysine site: K310) (UniProt P29401)”, the “lysine labeling ratio R10:1” value is 7.45.

Turning to “MCAM (lysine site: K236) (UniProt P43121)”, the “lysine labeling ratio R10:1” value was 6.1.

On to “ATP2A2 (lysine site: K169) (UniProt P16615)”, for which the “lysine labeling ratio R10:1” value is 7.34.

For the target “ANXA2 (lysine site: K281) (UniProt P07355)”, the “lysine labeling ratio R10:1” value is 5.78.

On to UniProt P62273 (lysine site: K13), for which the “lysine labeling ratio R10:1” value was 1.45 (active).

On to “ITGB1 (lysine site: K238) (UniProt P05556)”, for which the “lysine labeling ratio R10:1” value is 1.34 (active).

With “MSN (lysine site: K514) (UniProt P26038)”, the “lysine labeling ratio R10:1” value is 3.78.

“RAB11B (lysine site: K179) (UniProt Q15907)”: the “lysine labeling ratio R10:1” value is 3.25.

As for “APOO (lysine site: K51) (UniProt Q9BUR5)”, the “lysine labeling ratio R10:1” value was 0.799 (active).

As to UniProt Q15149 (lysine site: K1923), the “lysine labeling ratio R10:1” value is 1.36 (active).

With “C3 (lysine site: K1051) (UniProt P01024)”, the “lysine labeling ratio R10:1” value is 6.25.

On to “VDAC1 (lysine site: K201) (UniProt P21796)”, for which the “lysine labeling ratio R10:1” value is 3.77.

As to “PPL (lysine site: K1151) (UniProt O60437)”, the “lysine labeling ratio R10:1” value is 3.53.

“MYH9 (lysine site: K760) (UniProt P35579)”: the “lysine labeling ratio R10:1” value is 3.31.

“BPTF (lysine site: K604) (UniProt Q12830)”: the “lysine labeling ratio R10:1” value is 8.91.

Consider UniProt Q9Y653 (lysine site: K49), for which the “lysine labeling ratio R10:1” value was 1.54 (active).

“CACNA2D1 (lysine site: K577) (UniProt P54289)”: the “lysine labeling ratio R10:1” value is 4.82.

For the target “HMOX1 (lysine site: K39) (UniProt P09601)”, the “lysine labeling ratio R10:1” value was 1.45 (active).

As to “SDCBP (lysine site: K223) (UniProt O00560)”, the “lysine labeling ratio R10:1” value was 2.46.

With “WDR1 (lysine site: K569) (UniProt O75083)”, the “lysine labeling ratio R10:1” value was 5.89.

Regarding “FAT4 (lysine site: K1809) (UniProt Q6V0I7)”, the “lysine labeling ratio R10:1” value was 1.9 (active).

On to “ATAD3B (lysine site: K117) (UniProt Q5T9A4)”, for which the “lysine labeling ratio R10:1” value is 1.26 (active).

As to “MSLN (lysine site: K487) (UniProt Q13421)”, the “lysine labeling ratio R10:1” value was 6.18.

As to UniProt O95084 (lysine site: K189), the “lysine labeling ratio R10:1” value was 2.74.

Turning to “SERBP1 (lysine site: K68) (UniProt Q8NC51)”, the “lysine labeling ratio R10:1” value was 5.36.

Turning to “APP (lysine site: K522) (UniProt P05067)”, the “lysine labeling ratio R10:1” value is 5.65.

Turning to “SPTAN1 (lysine site: K1699) (UniProt Q13813)”, the “lysine labeling ratio R10:1” value is 3.27.

Regarding “EPCAM (lysine site: K155) (UniProt P16422)”, the “lysine labeling ratio R10:1” value is 2.33.

Take “THBS1 (lysine site: K1103) (UniProt P07996)”: the “lysine labeling ratio R10:1” value was 0.85 (active).

As for “FRAS1 (lysine site: K211) (UniProt Q86XX4)”, the “lysine labeling ratio R10:1” value was 1.36 (active).

With “ANXA3 (lysine site: K184) (UniProt P12429)”, the “lysine labeling ratio R10:1” value is 1.13 (active).

Consider “SDC4 (lysine site: K114) (UniProt P31431)”, for which the “lysine labeling ratio R10:1” value was 3.81.

Regarding “CNN2 (lysine site: K30) (UniProt Q99439)”, the “lysine labeling ratio R10:1” value is 4.32.

With “GANAB (lysine site: K48) (UniProt Q14697)”, the “lysine labeling ratio R10:1” value was 3.47.

Turning to “EGFR (lysine site: K293) (UniProt P00533)”, the “lysine labeling ratio R10:1” value is 3.59.

Take UniProt Q68BL7 (lysine site: K168): the “lysine labeling ratio R10:1” value is 1.12 (active).

As for UniProt P21589 (lysine site: K478), the “lysine labeling ratio R10:1” value was 1.17 (active).

“EGFR (lysine site: K327) (UniProt P00533)”: the “lysine labeling ratio R10:1” value was 5.84.

Consider “PSEN1 (lysine site: K109) (UniProt P49768)”, for which the “lysine labeling ratio R10:1” value was 2.61.
